In PubChem BioAssay (NCATS):
Unmarked numbers belong to inactive results. Results filed as inconclusive are left out. Active and inactive are the calls of the source. Unless noted, the call rests on the fitted dose curve; in most records, active means well fitted curve in either direction with a large enough effect (not every such curve was filed as active); inconclusive means small, poorly fitted or top-dose-only effect, or another doubt; inactive means flat fitted curve, though single readings scatter.

Key:
[1] = molecular target: Lysosomal acid glucosylceramidase (Homo sapiens) (UniProt P04062); assay: Glucocerebrosidase-p2 (AID 348; in the data active means potency below about 10 µM; further: potency means the concentration at half of the fitted maximal effect); conditions: purified GBA, blue fluorogenic substrate, 40 min
How it was run: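 Compounds titrated from 0.6 nM upwards against 0.2 nM enzyme in pH 5.9 citric acid/KH2PO4, taurocholate, tween-20; blue fluorogenic substrate 80 uM, 40 min room temperature, stopped and read Ex 365/Em 440 for AC50.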

[2] = AP1 Signaling Pathway (AID 357); conditions: ME-180 AP-1-bla reporter, EGF-induced, beta-lactamase ratio, 5 h; at 7.69 µM (top of the series) unless noted;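 further: ME-180 reporter cells stimulated with EGF at its EC50 level; on the % scale 0 is the no-effect control and ±100 the full control effect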
How it was run: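 AP-1-bla ME-180 cells, Opti-MEM + 0.5% dialyzed FBS, plated overnight 37 °C. Cpd titration + EC50 EGF, 5 h 37 °C. CCF4 2.5 h RT; ex 405, em 460/530 ratio → %activity, AC50.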

[3] = NFAT Signaling Pathway (AID 444); conditions: Jurkat NFAT-bla M1, carbachol, beta-lactamase ratio, 5 h; at 7.69 µM (top of the series) unless noted;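 further: carbachol stimulus at about its EC50 of 1 µM final; on the % scale 0 is the no-effect control and ±100 the full control effect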
How it was run: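 Read-out: CCF4 FRET ratio (460 nm/530 nm) after 1 h RT dye loading, used for %activity and AC50 from titration series. Cells: Jurkat NFAT-β-lactamase/M1 line, treated with compound plus 1 uM carbachol for 5 h, 37 °C.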

[4] = Stat Signaling Pathway (AID 446); conditions: ME-180 SIE beta-lactamase reporter, IL-6 stimulated, 5 h; at 7.69 µM (top of the series) unless noted;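 further: ME-180 cervical cancer cells given 40 pM IL-6 alongside compound; SIE-controlled beta-lactamase reporter measured as 460/530 nm FRET emission ratio; on the % scale 0 is the no-effect control and ±100 the full control effect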
How it was run: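 Reporter line: ME-180 cervical carcinoma, SIE-beta-lactamase. Treatment: compound with 40 pM IL-6, 5 hrs, 37 C, in low-serum OPTI-MEM with 10 mM HEPES pH 7.3. Detection: 460/530 nm fluorescence.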

[5] = molecular target: Glucocorticoid receptor (Homo sapiens) (UniProt P04150); assay: GR-GFP Redistribution (AID 450;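 active means compounds whose dose series gives a full or clear partial fitted curve of increased nuclear translocation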; further: potency means the concentration at half of the fitted maximal effect); conditions: U2OS GR-GFP nuclear translocation, laser cytometry, 2 h
[6] = molecular target: Glucocorticoid receptor (Homo sapiens) (UniProt P04150); assay: GR-EFC Redistribution (AID 451; calls by dose curve; further: potency means the concentration at half of the fitted maximal effect); conditions: CHO-K1 GR-EFC translocation, beta-gal luminescence, 2 h
How it was run: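 Translocation of GR-ED fusion to nuclear EA restores b-gal, read by luminescence after 1 h room-temperature detection. Engineered CHO-K1 biosensor cells, 1,000/well, exposed 2 h at 37 C to titrations up to 46 uM final.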

[7] = molecular target: Mitogen-activated protein kinase 10 (Mus musculus) (UniProt Q61831); assay: JNK3 AlphaScreen Assay (AID 530); conditions: JNK3 lysate, c-Jun phosphorylation; series mostly up to 57.1 µM;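 further: kinase came from lysate of stimulated human HepG2 cells; signal reports phosphorylation of biotinylated GST-cJun 1-79 at Ser73 with 10 µM ATP; on the % scale 0 is the no-effect control and ±100 the full control effect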
How it was run: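 Room-temperature AlphaScreen kinase assay; pre-activated HepG2 lysate as JNK3 source, biotin-GST-cJun(1-79) substrate, 10 uM ATP, compound 15 min preincubation.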

[8] = molecular target: 3',5'-cyclic-AMP phosphodiesterase 4B (Homo sapiens) (UniProt Q07343); assay: qHTS Assay for Inhibitors of PDE-IV (AID 607; active means well fitted activation curve with a large enough effect in the main read-out, with a control signal flat, not every such curve was filed as active; further: % of control where 0% means no effect); conditions: HEK293 ACTOne CNG channel cells, membrane potential fluorescence; series mostly up to 22.9 µM
How it was run: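 Cell-based read-out of cAMP via a modified cyclic nucleotide-gated channel and membrane potential dye (535/590 nm) in HEK293 cells expressing PDE4 endogenously. Compounds tested up to 22.9 uM final; 100 uM RO 20-1724 reference.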

[9] = molecular target: Cytochrome P450 1A2 (Homo sapiens) (UniProt P05177); assay: p450-cyp1a2 (AID 410; calls by dose curve;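 further: -100% = full effect of reference inhibitor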); conditions: recombinant CYP1A2, luciferin-ME demethylation, luminescence; series mostly up to 11.4 µM
How it was run: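 Inhibition was calculated relative to 57 uM furafylline (full inhibition). The reaction used human CYP1A2 at 20nM with Luciferin-ME at its Km, 100uM, driven by an NADPH-regenerating system for 60 min at room temperature.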

[10] = molecular target: Cytochrome P450 2D6 (Homo sapiens) (UniProt P10635); assay: qHTS Assay for Inhibitors and Substrates of Cytochrome P450 2D6 (AID 891; active means well fitted inhibition curve with a large enough effect; further: nearly all actives have a fitted effect of over 60% in size; further: potency means the concentration at half of the fitted maximal effect); conditions: recombinant CYP2D6, luciferin-ME EGE luminescence; series mostly up to 11.4 µM
How it was run: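 Human CYP2D6 (5 nM) with 30 uM Luciferin-ME EGE (at Km) in 100 mM KPO4, compound preincubated 10 min, then NADPH regeneration system for 60 min at room temperature. Luciferin read by luminescence; normalized to 1.43 uM quinidine.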

[11] = molecular target: Cytochrome P450 2C19 (Homo sapiens) (UniProt P33261); assay: qHTS Assay for Inhibitors and Substrates of Cytochrome P450 2C19 (AID 899; active means well fitted inhibition curve with a large enough effect; further: on the % scale 0 is the no-effect control and ±100 the full control effect; nearly all actives have a fitted effect of over 60% in size); conditions: recombinant CYP2C19, luciferin-H EGE luminescence; series mostly up to 11.4 µM
How it was run: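 Reactions contain 5nM enzyme, 10uM Luciferin-H EGE (KM) and 50mM KPO4; compound preincubates 10 min at 37C, NADPH regeneration starts turnover for 60 min. Luminescence after detection reagent gives activity.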

[12] = molecular target: Cytochrome P450 2C9 (Homo sapiens) (UniProt P11712); assay: qHTS Assay for Inhibitors and Substrates of Cytochrome P450 2C9 (AID 883; active means well fitted inhibition curve with a large enough effect; further: potency means the concentration at half of the fitted maximal effect; nearly all actives have a fitted effect of over 60% in size); conditions: recombinant CYP2C9, luciferin-H luminescence, 60 min; series mostly up to 57.1 µM
How it was run: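 Turnover of Luciferin-H (100uM, KM) by 10nM human CYP2C9 was measured over 60 min at 37C with NADPH regeneration; inhibitors and some substrates reduce luminescence. Data normalized to sulphaphenazole 57uM.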

Sequence of Lysosomal acid glucosylceramidase (Homo sapiens) (P04062 whole entry, looked up): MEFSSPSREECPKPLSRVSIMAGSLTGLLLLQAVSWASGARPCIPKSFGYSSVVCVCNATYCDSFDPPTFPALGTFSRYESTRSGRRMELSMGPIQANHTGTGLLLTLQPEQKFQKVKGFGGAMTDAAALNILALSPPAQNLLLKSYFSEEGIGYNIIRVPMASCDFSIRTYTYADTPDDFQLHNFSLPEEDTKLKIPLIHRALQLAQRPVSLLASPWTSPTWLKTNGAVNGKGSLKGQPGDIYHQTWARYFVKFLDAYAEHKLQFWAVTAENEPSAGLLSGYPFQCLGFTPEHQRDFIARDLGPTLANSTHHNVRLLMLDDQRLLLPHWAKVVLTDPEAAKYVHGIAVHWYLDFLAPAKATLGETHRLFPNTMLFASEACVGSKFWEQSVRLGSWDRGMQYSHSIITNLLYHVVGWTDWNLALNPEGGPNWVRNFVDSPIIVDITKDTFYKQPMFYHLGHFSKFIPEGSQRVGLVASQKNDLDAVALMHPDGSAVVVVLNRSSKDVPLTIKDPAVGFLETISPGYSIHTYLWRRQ
Sequence of Cytochrome P450 1A2 (Homo sapiens) (P05177 whole entry, looked up): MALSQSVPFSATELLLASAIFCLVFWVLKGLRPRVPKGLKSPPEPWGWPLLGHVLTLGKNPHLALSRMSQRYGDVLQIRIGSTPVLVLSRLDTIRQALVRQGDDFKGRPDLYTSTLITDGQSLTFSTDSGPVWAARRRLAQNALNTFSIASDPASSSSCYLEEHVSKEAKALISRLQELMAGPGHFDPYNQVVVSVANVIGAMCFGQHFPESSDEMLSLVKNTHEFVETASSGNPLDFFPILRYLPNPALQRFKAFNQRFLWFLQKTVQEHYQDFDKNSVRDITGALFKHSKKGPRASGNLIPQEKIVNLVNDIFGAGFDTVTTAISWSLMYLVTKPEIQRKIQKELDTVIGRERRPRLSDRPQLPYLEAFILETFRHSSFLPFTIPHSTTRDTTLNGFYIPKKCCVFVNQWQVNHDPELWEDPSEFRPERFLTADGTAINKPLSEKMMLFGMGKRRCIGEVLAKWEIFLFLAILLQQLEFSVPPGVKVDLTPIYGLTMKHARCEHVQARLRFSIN
Sequence of Glucocorticoid receptor (Homo sapiens) (P04150 whole entry, looked up, the tested form may be a part): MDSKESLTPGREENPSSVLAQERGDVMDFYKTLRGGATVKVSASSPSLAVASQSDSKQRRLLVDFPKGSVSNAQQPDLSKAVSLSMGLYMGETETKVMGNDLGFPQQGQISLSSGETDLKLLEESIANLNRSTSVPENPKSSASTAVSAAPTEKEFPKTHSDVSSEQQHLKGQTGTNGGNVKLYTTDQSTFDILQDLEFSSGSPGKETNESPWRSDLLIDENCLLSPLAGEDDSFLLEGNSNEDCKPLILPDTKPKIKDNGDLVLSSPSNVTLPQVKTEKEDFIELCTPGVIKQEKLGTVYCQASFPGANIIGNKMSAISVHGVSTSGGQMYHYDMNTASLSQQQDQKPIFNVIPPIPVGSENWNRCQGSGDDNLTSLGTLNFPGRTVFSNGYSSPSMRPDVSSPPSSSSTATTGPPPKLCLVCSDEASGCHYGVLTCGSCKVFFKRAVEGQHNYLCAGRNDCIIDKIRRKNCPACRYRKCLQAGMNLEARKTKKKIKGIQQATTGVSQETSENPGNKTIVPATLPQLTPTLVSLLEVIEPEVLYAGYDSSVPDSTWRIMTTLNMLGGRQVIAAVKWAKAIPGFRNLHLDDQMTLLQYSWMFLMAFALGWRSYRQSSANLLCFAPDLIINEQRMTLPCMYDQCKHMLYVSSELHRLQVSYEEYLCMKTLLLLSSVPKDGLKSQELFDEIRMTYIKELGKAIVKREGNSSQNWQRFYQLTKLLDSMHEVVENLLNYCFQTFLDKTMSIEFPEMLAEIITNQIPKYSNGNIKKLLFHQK
Sequence of 3',5'-cyclic-AMP phosphodiesterase 4B (Homo sapiens) (Q07343 whole entry, looked up): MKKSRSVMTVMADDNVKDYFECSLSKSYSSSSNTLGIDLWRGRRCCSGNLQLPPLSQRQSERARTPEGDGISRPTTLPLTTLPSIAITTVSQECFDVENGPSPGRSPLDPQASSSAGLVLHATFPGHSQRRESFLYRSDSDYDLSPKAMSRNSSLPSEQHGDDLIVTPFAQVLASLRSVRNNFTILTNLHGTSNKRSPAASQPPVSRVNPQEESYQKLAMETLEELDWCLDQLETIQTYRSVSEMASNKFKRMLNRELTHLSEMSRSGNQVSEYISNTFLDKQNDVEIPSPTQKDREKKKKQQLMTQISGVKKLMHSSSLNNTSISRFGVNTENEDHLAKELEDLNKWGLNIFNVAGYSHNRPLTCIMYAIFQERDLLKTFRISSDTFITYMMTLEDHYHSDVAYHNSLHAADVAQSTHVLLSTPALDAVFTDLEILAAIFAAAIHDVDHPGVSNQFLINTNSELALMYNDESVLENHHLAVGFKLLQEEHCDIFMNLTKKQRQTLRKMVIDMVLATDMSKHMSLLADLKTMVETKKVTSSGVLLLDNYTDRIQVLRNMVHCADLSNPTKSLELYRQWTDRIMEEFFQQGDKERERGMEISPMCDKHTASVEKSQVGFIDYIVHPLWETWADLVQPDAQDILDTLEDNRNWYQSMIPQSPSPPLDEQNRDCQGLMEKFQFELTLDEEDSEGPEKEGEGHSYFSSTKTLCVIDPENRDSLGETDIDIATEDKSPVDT
Sequence of Cytochrome P450 2D6 (Homo sapiens) (P10635 whole entry, looked up): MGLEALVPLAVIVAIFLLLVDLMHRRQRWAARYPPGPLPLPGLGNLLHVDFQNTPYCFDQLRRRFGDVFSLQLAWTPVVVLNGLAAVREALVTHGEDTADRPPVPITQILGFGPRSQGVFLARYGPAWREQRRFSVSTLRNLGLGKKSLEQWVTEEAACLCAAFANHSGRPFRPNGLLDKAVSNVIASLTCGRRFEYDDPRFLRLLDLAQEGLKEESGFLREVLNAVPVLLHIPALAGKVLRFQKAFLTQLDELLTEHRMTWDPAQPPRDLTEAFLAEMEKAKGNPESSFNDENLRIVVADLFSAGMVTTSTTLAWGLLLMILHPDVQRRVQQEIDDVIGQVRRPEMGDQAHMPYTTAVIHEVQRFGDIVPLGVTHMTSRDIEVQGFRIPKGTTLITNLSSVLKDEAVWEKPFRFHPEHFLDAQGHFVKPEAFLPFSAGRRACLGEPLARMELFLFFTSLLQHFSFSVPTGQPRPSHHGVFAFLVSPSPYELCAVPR
Sequence of Cytochrome P450 2C19 (Homo sapiens) (P33261 whole entry, looked up): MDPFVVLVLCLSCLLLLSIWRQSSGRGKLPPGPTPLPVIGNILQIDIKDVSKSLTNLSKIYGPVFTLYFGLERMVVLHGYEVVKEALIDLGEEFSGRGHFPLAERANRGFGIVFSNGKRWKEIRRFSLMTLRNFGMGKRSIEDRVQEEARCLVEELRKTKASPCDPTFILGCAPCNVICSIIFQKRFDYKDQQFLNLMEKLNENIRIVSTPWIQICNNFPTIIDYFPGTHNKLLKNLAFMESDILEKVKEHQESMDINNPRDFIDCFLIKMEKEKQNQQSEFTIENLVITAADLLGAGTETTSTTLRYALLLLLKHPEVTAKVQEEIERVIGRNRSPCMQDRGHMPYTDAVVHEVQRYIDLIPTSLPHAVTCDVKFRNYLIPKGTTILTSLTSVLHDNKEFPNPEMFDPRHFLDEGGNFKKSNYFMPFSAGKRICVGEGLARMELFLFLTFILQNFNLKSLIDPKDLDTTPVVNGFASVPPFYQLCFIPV
Sequence of Cytochrome P450 2C9 (Homo sapiens) (P11712 whole entry, looked up): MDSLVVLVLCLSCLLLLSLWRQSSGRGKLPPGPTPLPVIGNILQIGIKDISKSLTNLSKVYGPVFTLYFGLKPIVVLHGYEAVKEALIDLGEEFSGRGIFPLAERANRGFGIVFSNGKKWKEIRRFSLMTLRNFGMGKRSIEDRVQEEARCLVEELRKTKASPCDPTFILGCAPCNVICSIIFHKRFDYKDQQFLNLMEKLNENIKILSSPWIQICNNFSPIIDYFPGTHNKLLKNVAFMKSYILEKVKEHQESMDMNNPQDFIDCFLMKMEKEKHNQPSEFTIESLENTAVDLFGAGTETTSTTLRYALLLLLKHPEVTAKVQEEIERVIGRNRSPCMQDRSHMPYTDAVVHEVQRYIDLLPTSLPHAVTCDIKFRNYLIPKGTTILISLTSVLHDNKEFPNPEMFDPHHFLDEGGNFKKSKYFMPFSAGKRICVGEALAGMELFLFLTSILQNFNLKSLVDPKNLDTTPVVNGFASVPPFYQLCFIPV

Structure (SMILES) | Potency [1] | activity change, negative = inhibition [2] [%] | activity change, negative = inhibition [3] [%] | activity, negative = inhibition [4] [%] | Potency [5] | Potency [6] [µM] | activity change, negative = inhibition [7] | outcome [8] | Potency [9] | Potency [10] | Potency [11] | Potency [12]
C[C@@](Br)(C(=O)O)[C@H](Br)C(=O)O | > 11.4 µM | 3.08 | 17.1 | 8.31 | > 46 µM | > 9.22 | 1.39% [at 11.4 µM] | inactive | – | – | – | –
O=P(O)(OP(=O)(O)c1ccccc1)c1ccccc1 (tested in a mixture with another compound) | > 11.4 µM | -8.54 | -3.07 | 2.23 | > 46 µM | > 9.22 | 3.03% [at 11.4 µM] | inactive | – | – | – | –
COc1cc2cc(c1Cl)N(C)C(=O)C[C@H](OC(=O)C(C)C)[C@]1(C)O[C@@H]1[C@@H](C)[C@H]1C[C@](O)(NC(=O)O1)[C@@H](OC)/C=C\C=C(\C)C2 | > 11.4 µM | 23.1 | – | 6.86 | 0.278 µM (active) | – | 2.93% [at 11.4 µM] | inactive | inactive | inactive | inactive | –
O=C(O)C[C@H]1OCC=C2CN3CC[C@@]45C6=CC(=O)C(=O)C([N+](=O)[O-])=C6N[C@H]4[C@H]1[C@H]2C[C@@H]35 | > 11.4 µM | 4.93 | 2.25 | 2.08 | > 46 µM | > 9.22 | -0.499% [at 11.4 µM] | inactive | – | – | – | –
CN(C)CCCNc1c2c(nc3ccc(Cl)cc13)CCCC2 | > 11.4 µM | -1.02 | -26.1 | 10 | > 46 µM | > 9.22 | 3.7% [at 11.4 µM] | – | – | – | – | –
CC(C)(C)c1cc(C#N)cc(Br)c1OP(=O)(Oc1c(Br)cc(C#N)cc1C(C)(C)C)c1ccccc1 | > 11.4 µM | 7.55 | -6.35 | 16.6 | > 46 µM | > 9.22 | -1.35% [at 11.4 µM] | inactive | – | – | – | –
N[C@@H](CP(=O)(O)O)C(=O)O | > 11.4 µM | 0.329 | 2.91 | 2.68 | > 46 µM | > 9.22 | 5.7% [at 11.4 µM] | inactive | – | – | – | –
C1C[C@@H]2CN(CCCN3CCOCC3)[C@@H](C1)O2 | > 11.4 µM | -6.14 | – | 11.7 | – | > 9.22 | 4.78% [at 11.4 µM] | inactive | inactive | – | – | –
O=C(NCP(=O)(O)O)c1cccnc1 | > 11.4 µM | 23.1 | – | 4.58 | > 46 µM | > 9.22 | – | inactive | inactive | – | – | –
O.O.[NH-]C1(C(=O)O)CCCC1.[NH-]C1(C(=O)O)CCCC1.[Ni+2] | > 11.4 µM | 8.54 | -0.81 | -5.65 | > 46 µM | > 9.22 | -2.59% [at 11.4 µM] | inactive | – | – | – | –
COc1ccc(C[C@@H](N)c2ccc(OC)cc2)cc1 | > 11.4 µM | -1.85 | 3.98 | -0.344 | > 46 µM | > 9.22 | 3.37% [at 11.4 µM] | inactive | – | 0.631 µM (active) | – | –
N#CS.N=C=S.N=C=S.[Cu].[NH2-].[NH2-].[NH2-].[NH2-].c1ccc2ncccc2c1 | > 11.4 µM | -1.15 | 0.5 | -4.61 | > 46 µM | > 9.22 | 0.42% [at 11.4 µM] | inactive | – | – | – | –
O=C(O)C(O)(c1ccc(-c2ccccc2)cc1)c1ccc(-c2ccccc2)cc1 | > 11.4 µM | -25.7 | – | -5.5 | – | > 9.22 | 1.15% [at 11.4 µM] | inactive | inactive | – | – | 3.16 µM (active)
C[C@]12CN(CC[N+](C)(C)C)C[C@]1(C)[C@@H]1CC[C@@H]2O1 | 6.39 µM (active) | 12.6 | 10.2 | -6.86 | > 46 µM | > 9.22 | -2.5% [at 11.4 µM] | inactive | – | – | – | –
